Sampled rows, rich in hits. Any-hit rate of the full collection: about 4.2%.
Wnt act: Wnt/beta-catenin pathway activators, primary screen, cell-based, plate reader, single point; 300,000 compounds, 1.2% hits; activation, % at 9.35 µM; AID 743398, 2014; Wnt/beta-catenin reporter cell assay, activator; in the data active means activation above about 30%, passing the limit was not always enough; inconclusive means no clear call, values can overlap the other calls;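 further: 0% = neutral control wells and 100% = positive control wells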
ssDAF12 agonist: S. stercoralis DAF-12 nuclear receptor activators, primary screen, cell-based, luminescence, HEK293, GRIP1 co-expression, lit1-tk-luc; Nuclear hormone receptor DAF-12 (Strongyloides stercoralis); activation, % at 6.8 µM; 370,000 compounds, 1% hits; AID 652126, 2013; HEK293 ssDAF-12/GRIP1 lit1-tk-luc reporter; % of 3 µM dafachronic acid response;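 active means activation above the mean over all tested compounds plus 3 SD, cut at about 0.9% in these data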;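 further: 0% = DMSO-only wells and 100% = 3 µM delta7-dafachronic acid wells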
hcDAF12 agonist: H. contortus DAF-12 nuclear receptor activators, primary screen, cell-based, luminescence, HEK293, lit1-tk-luc reporter. 370,000 compounds, 1.4% hits. AID 652067, 2013. HEK293 hcDAF-12 lit1-tk-luc reporter; 0% DMSO, 100% Δ7-dafachronic acid. activation, % at 6.8 µM;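 active means activation above the mean of all tested compounds plus 3 SD, cut at about 5.5% in these data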;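 further: 100% = response to 3 µM Δ7-dafachronic acid high control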
hgDAF-12 ag: H. glycines DAF-12 receptor agonists, primary screen, cell-based, luminescence, HEK293, GAL4 fusion, UAS-luciferase; HEK293 GAL4-hgDAF12 UAS-luciferase reporter, agonist luminescence; normalized to butyrate control; activation, % at 6.8 µM; 370,000 compounds, 1.8% hits;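 active means activation above a cutoff set at the mean of all screened compounds plus 3 SD, cut at about 10% in these data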;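 further: 0% = DMSO wells and 100% = sodium butyrate wells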
DAX1 inh: DAX1 (NR0B1) inhibitors on StAR promoter, primary screen, cell-based, luminescence, SF-1 (NR5A1), full-length DAX-1; HEK293T StAR-luciferase reporter, SF-1/DAX-1 repression relief; inhibition, % at 6.8 µM; 370,000 compounds, 1.1% hits; AID 652010, 2013;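 active means inhibition above the mean over all tested compounds plus 3 SD, cut at about 3.6% in these data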;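 further: 0% = DAX-1 cells with DMSO and 100% = cells lacking DAX-1 with DMSO; higher inhibition means more luminescence from relief of DAX-1 repression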
esBAF inh: Bmi1 luciferase reporter increase in mESCs, primary screen, esBAF inhibitor project, mouse ES cells, Bmi1 luciferase knock-in, single point; 24 h; 100% = twice the neutral-well signal; reporter increase, % at 12.5 µM; 350,000 compounds, 2% hits; AID 602393, 2012; in the data active means activation above about 40%; inconclusive means no clear call, values can overlap the other calls;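 further: 0% = median of the plate's neutral control wells and 100% = double that signal; a rise in the Bmi1 reporter signal indicates esBAF inhibition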
hgDAF12 conf: H. glycines DAF-12 receptor agonists, confirmation, cell-based, luminescence, HEK293, GAL4-LBD fusion; shares compounds with hgDAF-12 ag; HEK293 GAL4-hgDAF12 luciferase reporter, agonist mode; percent of butyrate response; activation, % at 6.8 µM; 3,300 compounds, 80% hits;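 active means mean activation over triplicate wells above the hit cutoff derived from the earlier primary screen, cut at about 11% in these data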;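 further: 0% = DMSO low control and 100% = 2 mM sodium butyrate high control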
LXR ag 2: LXR agonists, Gal4 luciferase reporter, confirmation, counter-screen for hgDAF-12 agonist project, cell-based, luminescence, HEK293, H. glycines campaign. shares compounds with hgDAF-12 ag. activation, % at 6.8 µM. 3,300 tested, under 10 active. 24 h;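 active means mean activation of the triplicate above a set limit carried over from the primary screen, none filed active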
Target sequence (P55055 whole entry, looked up, the tested form may be a part): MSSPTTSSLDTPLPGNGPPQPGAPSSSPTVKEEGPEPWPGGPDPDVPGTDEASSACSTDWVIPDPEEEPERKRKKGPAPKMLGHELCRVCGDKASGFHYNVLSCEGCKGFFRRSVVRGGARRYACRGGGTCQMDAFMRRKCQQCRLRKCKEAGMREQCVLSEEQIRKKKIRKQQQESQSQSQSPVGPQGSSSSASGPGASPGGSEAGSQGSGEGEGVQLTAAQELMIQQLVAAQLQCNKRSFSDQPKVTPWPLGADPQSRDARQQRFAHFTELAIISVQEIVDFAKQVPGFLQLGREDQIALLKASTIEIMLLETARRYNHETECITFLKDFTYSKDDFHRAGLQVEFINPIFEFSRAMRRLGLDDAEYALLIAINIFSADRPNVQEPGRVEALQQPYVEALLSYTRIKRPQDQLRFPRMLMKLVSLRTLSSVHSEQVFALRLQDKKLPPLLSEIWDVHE
Numbers without * were called inactive; ? = inconclusive; / = no result shown.

SMILES | Wnt act | ssDAF12 agonist | hcDAF12 agonist | hgDAF-12 ag | DAX1 inh | esBAF inh | hgDAF12 conf | LXR ag 2
Oc1[nH]c2ccccc2c1N=Nc1nncc2ccccc12 | -4.6 | 0.2 | 2.8 | 15.8* | 3.2 | / | 12.4* | 0.5
CCCC(=O)Nc1ccc2c(c1)C(=O)N(C)C[C@@H](OC)[C@@H](C)CN(Cc1ccc(-c3ccccn3)cc1)[C@H](C)CO2 | / | / | / | / | / | 12.0 | / | /
CSc1ccc(/C=N/NC(=O)c2cccc(O)c2)cc1 | -2.4 | 0.2 | 3.9 | 15.0* | 4.1* | -20.3 | 17.9* | 0.9
CC(=O)Nc1ccc(C(=O)OCc2ccc(F)cc2Cl)cc1 | 3.9 | -1.7 | 0.7 | 23.7* | -0.3 | / | -0.6 | -0.1
CCC(=O)Nc1ccc2c(c1)C(=O)N(C)C[C@H](OC)[C@H](C)CN(C(=O)CN(C)C)[C@@H](C)CO2 | / | / | / | / | / | -2.9 | / | /
Nc1c(Cl)ncnc1N/N=C/c1ccccn1 | -2.2 | -1.0 | -3.2 | -3.7 | -2.6 | / | / | /
CCS(=O)(=O)c1ccc(C=NNc2nc3ccccc3o2)cc1 | -2.9 | 0.1 | 4.0 | 21.1* | 3.5 | / | 15.0* | 0.7
CCCn1nc(NC(=O)COC)c2cc3cccc(C)c3nc21 | 3.1 | -1.2 | -0.6 | 13.9* | 0.0 | 7.1 | 0.6 | -0.1
CC(=O)N1[C@@H]2c3ccc(-c4cncnc4)c(=O)n3C[C@@H]2[C@@H](CO)[C@@H]1C(=O)NCc1ccccc1Cl | / | / | / | / | / | 5.3 | / | /
Cc1ccc(NC(=O)c2noc3c2CCC3)cc1C | 32.7* | 0.8 | 5.5 | 18.8* | 4.2* | / | 19.1* | 0.9
C/C(=N/N=C1/NC(=O)CC(C(=O)Nc2ccccc2)S1)c1cccs1 (stereo unspecified) | -0.1 | -1.1 | -0.2 | 13.5* | -0.1 | / | -0.3 | -0.1
Cc1ccc(-n2ncc3ccccc3c2=O)cc1Cl | -1.5 | 0.6 | 5.2 | 18.6* | 2.5 | / | 15.1* | 0.6
CC(=O)c1cccc(NC(=O)c2ccc3ccccc3c2)c1 | 27.1 | 0.8 | 3.9 | 19.2* | 3.2 | 2.8 | 17.0* | 0.8
Cc1ccc(S(=O)(=O)NCC[C@@H]2CC[C@H](NC(=O)c3ccccn3)[C@@H](CO)O2)cc1 | / | / | / | / | / | 1.0 | / | /
CCOC(=O)Cc1csc(NC(=O)c2ccco2)n1 | / | -1.2 | 0.8 | 13.3* | 3.2 | 12.6 | 4.4 | 0.3
O=C(NCc1ccco1)c1cc2ccc(O)cc2oc1=O | / | 0.4 | -0.1 | 9.3 | 1.4 | / | / | /
COc1ccc(Oc2cnn(-c3ccccc3)c(=O)c2Br)cc1 | 1.1 | -0.8 | -1.2 | 56.4* | -1.5 | / | 1.2 | 0.0
N=C1/C(=C/c2ccc(OCc3ccccc3F)cc2)C(=O)N=C2SC(CC(=O)N3CCOCC3)=NN12 | 9.6 | -0.3 | 4.0 | 14.8* | 0.1 | 15.5 | 2.9 | 0.1
O=C(/C=C/c1ccccc1Cl)c1ccccc(=O)c1O | / | -0.9 | -1.6 | -1.9 | -0.1 | / | / | /
Fc1ccc(Nc2nc(-c3ccncc3)cs2)cc1 | 27.5 | -1.0 | 1.9 | 9.7 | 0.9 | / | / | /
Cc1ccc(CNC(=O)c2ccc[nH]2)cc1 | -1.7 | -0.8 | -1.6 | 2.1 | 0.8 | / | / | /
CC(C(=O)Nc1ccc(F)c(F)c1)N1CCN(C)CC1 (stereo unspecified) | 0.8 | -1.2 | -0.1 | 2.1 | 0.1 | -1.5 | / | /
CCc1c(C)[nH]c(C(=O)OCc2ccccc2)c1C | 2.8 | -1.7 | -0.1 | 6.6 | -0.3 | / | / | /
C[C@@H](NC(=O)C[C@H]1CC[C@H](NC(=O)C2CCC2)[C@H](CO)O1)c1ccccc1 | / | / | / | / | / | -3.3 | / | /
CCc1nc(Nc2ccncc2)c2oc3ccccc3c2n1 | / | -0.7 | 0.7 | 19.3* | -0.5 | 7.8 | 8.2 | 0.1
SMILES | Wnt act | ssDAF12 agonist | hcDAF12 agonist | hgDAF-12 ag | DAX1 inh | esBAF inh | hgDAF12 conf | LXR ag 2
C[C@H]1CN([C@@H](C)CO)C(=O)c2cc(C#Cc3ccncc3)cnc2O[C@@H]1CN(C)CC1CCOCC1 | / | / | / | / | / | 0.7 | / | /
CC(C)NC(=O)N(C)C[C@@H]1Oc2ncc(C#CC3CCCCC3)cc2C(=O)N([C@H](C)CO)C[C@H]1C | / | / | / | / | / | 1.2 | / | /
CCSCC(C)(C)n1[nH]c2ccccc2c1=O | -1.0 | -1.2 | 0.4 | 14.4* | 0.1 | 0.1 | -2.2 | 0.0
CCOC(=O)c1ccc(NC(=O)C2CC3CCC2C3)cc1 (stereo unspecified) | 45.5* | 0.1 | 6.5* | 14.0* | 3.0 | / | 16.7* | 1.0
COC(=O)c1ccc(-c2ccc(Cl)cc2)nc1C | / | 0.3 | 4.8 | 14.5* | 4.3* | 21.3 | 20.0* | 0.9
CC(=O)N1CCC(=NNc2nc3ccccc3[nH]2)CC1 | -2.3 | 0.6 | 4.2 | 15.6* | 1.1 | / | 6.1 | 0.1
O=C(Nc1cccc2ccccc12)OCc1ccccc1 | 4.0 | -0.2 | 2.6 | 16.9* | 1.0 | 61.3* | 6.0 | 0.1
Cc1nc(-c2coc3cc(C)c(N=O)c(O)c3/c2=N\N)cs1 | 1.2 | -1.5 | -1.8 | -1.1 | -0.7 | -2.0 | / | /
CCN(CC)c1ccc(C2Nc3cccc4cccc(c34)N2)cc1 | -5.4 | 0.2 | 4.0 | 8.0 | 0.6 | 8.1 | / | /
O=C(CC(Nc1ccc(Cl)cc1)C(=O)O)c1ccccc1 (stereo unspecified) | 46.8* | 1.2* | 4.4 | 14.4* | 3.5 | / | 20.0* | 1.0
c1ccc(CSc2ccc(-c3cccs3)nn2)cc1 | / | 0.7 | 3.0 | 14.4* | 4.3* | / | 15.3* | 0.5
Cc1noc(C)c1NC(=O)Nc1ccc2c(c1)CC(=O)N([C@@H](C)CO)C[C@@H](C)[C@H](CN(C)C(=O)Nc1ccc(F)cc1)O2 | / | / | / | / | / | 2.7 | / | /
C/C(=N/NC(=O)c1ccccc1)C1=C(O)CC(C)(C)CC1=O | 1.2 | -0.9 | 3.5 | 14.3* | 1.8 | / | 3.2 | 0.2
N#Cc1c(N)nc(N)nc1Nc1ccc(Br)cc1 | 29.4 | 0.0 | 4.1 | 17.2* | 2.1 | / | 18.1* | 0.8
COCC(=O)N[C@@H]1CC[C@H](CC(=O)N2CCCCC2)O[C@@H]1CO | / | / | / | / | / | 0.8 | / | /
CCc1ccc(/C=N\NC(=O)c2ccc(Br)o2)s1 | / | -0.4 | 2.8 | 15.5* | 3.3 | / | 12.6* | 0.4

Assay outcomes from PubChem BioAssay.
